# Reference: PubChem BioAssay AID687001 (Broad Institute, 2013)
# Entries with a potency or affinity are not part of this list. Calls of active or inactive are those of the source.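 How the source made its calls: active means signal-lowering compounds whose fitted half-maximal concentration is at or below twice the top tested dose in every run; inconclusive means runs disagree, flat 30 to 70% inhibition, or poor curve fit; inactive means the rest.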
# Target: Protein S100-A4 (Homo sapiens) (UniProt P26447)
# Sequence (P26447 whole entry, looked up): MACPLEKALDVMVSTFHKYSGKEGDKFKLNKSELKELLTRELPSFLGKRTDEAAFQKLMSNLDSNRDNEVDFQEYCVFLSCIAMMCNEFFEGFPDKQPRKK
# Test: S100A4-myosin IIA binding inhibitor potency, dose response, biochemical, fluorescence polarization, cherry-picked hits (AID 687001)
# Conditions: FP, S100A4/TAMRA-myosin IIA peptide binding; series mostly up to 11 µM
row,SMILES,outcome
1,COC(=O)C1=C(c2cc3ccccc3s2)C[C@@H]2CC[C@H]1N2C(=O)NCc1ccc(C(F)(F)F)cc1,inactive
2,CCOC(=O)c1ccc(N=Cc2c(O)n(-c3ccccc3F)c(=S)[nH]c2=O)cc1,inactive
3,COC(=O)[C@]1(C)C[C@H]1[C@H](NP(=O)(c1ccccc1)c1ccccc1)c1ccccc1,inactive
4,Cc1c(OC(=O)N(C)C)ccc2c1O/C(=C\c1ccco1)C2=O,inactive
5,O=C(Cc1cccnc1)N1CCCCN2[C@@H](CO)[C@@H](c3ccc(C#CC4(O)CCCC4)cc3)[C@@H]2C1,inactive
6,O=C(O)[C@H]1[C@H](CO)[C@H]2Cn3c(ccc(-c4ccncc4)c3=O)[C@@H]1N2C(=O)C1CCCCC1,inactive
7,O=Cc1cn(Cc2ccc(Br)cc2)c2ccccc12,inactive
8,CN(C)c1cc[n+](CC(O)C[n+]2ccc(N(C)C)cc2)cc1,inactive
9,O=C(O)Cn1cc(/C=C2\C(=O)NC(=O)N(c3ccc(Br)cc3)C2=O)c2ccccc21,inactive
10,O=[N+]([O-])c1cc(Cl)c(Cl)cc1Cl,inactive
11,Cc1c(C)c2ccc(OCC(=O)N3CCC(C(=O)O)(c4ccccc4)CC3)cc2oc1=O,inactive
12,CCCCn1nnnc1C(c1cccc2ccccc12)N1CCC2(CC1)C(=O)NCN2c1ccccc1 (stereo unspecified),inactive
13,C=CCN1CC[C@]23c4c5ccc(O)c4OC2C(O)CC[C@@]3(O)[C@H]1C5 (stereo partly specified),inactive
14,c1ccc(-c2ccncc2)cc1,inactive
15,COC(C)(C)CCCC(C)C/C=C/C(C)=C/C(=O)OC(C)C (stereo unspecified),inactive
16,COc1ccc(OC)c(N2C(=O)CC(=O)NC2=O)c1,inactive
